In PubChem BioAssay one finds composite z-score and z-score data, which are given here for eight compounds.

Structures are written as SMILES. Active and inactive are the calls of the source.

Assay [1] deals with Plasmodium falciparum Sir2 (PF13_0152, Sir2A). The assay is described as follows: Plasmodium falciparum Sir2A binding compounds – biochemical, small-molecule microarray, 635 nm fluorescence, primary screen (AID 1098).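 Also: score merges spot fluorescence intensity with its signal-to-noise ratio.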 The conditions noted are these: fluorescence 635 nm, higher = more signal.
The nature of assay [2]: probe aDKK1 binding to arrayed compounds – biochemical, biotinylated probe, 635/667 nm fluorescence, primary screen (AID 1099).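 Also: score merges 667nm spot fluorescence with signal to noise across triplicate slides.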 Conditions: small-molecule microarray, higher = more signal.
The nature of assay [3]: probe aCHRDL2 binding to arrayed compounds – biochemical, biotinylated probe, 635/667 nm fluorescence, primary screen (AID 1100). The conditions noted are these: small-molecule microarray, higher = more signal.
Assay [4] can be described thus: change in splice reporter luminescence, either direction, cell-based, HEK293, spliceosome inhibition project, primary screen (AID 1101).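 Also: HEK293 cells carrying a splicing-competent luciferase reporter gene; test concentration not given here.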 The conditions noted are these: HEK293 splicing luciferase reporter, 24 h, higher = more signal, called active from +8 up or from −8 down. In general terms: Reporter assays use an easily measured gene product as a stand-in for the process of interest.

The target in assay [5] is Fibroblast growth factor 10 (Homo sapiens) (UniProt O15520). Description: compounds binding fibroblast growth factor 10 – biochemical, small-molecule microarray, 635 nm fluorescence, primary screen (AID 1102). The conditions noted are these: FGF10 binding, fluorescence 635 nm, higher = more signal.
Sequence of Fibroblast growth factor 10 (Homo sapiens) (O15520 whole entry, looked up): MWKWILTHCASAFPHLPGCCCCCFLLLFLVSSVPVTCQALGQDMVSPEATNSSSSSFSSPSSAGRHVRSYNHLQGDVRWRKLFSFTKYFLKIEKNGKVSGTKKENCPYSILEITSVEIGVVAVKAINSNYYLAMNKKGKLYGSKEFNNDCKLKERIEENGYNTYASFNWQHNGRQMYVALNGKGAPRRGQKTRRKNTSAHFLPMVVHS
Assay [6] relates to glycogen synthase kinase-3 (GSK3A per assay name; protocol says GSK3B). The assay is described as follows: compounds binding glycogen synthase kinase-3 – biochemical, small-molecule microarray, 635 nm fluorescence, GSK3A, primary screen (AID 1103). Also: the record names both GSK3A and GSK3B. The conditions noted are these: fluorescence 635 nm, higher = more signal.
Assay [7] deals with Epidermal growth factor receptor (Homo sapiens) (UniProt P00533). The assay is described as follows: compounds binding epidermal growth factor receptor – biochemical, small-molecule microarray, 635 nm fluorescence, primary screen (AID 1104).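 Also: score merges 667 nm emission intensity with spot signal to noise over triplicate slides.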 Conditions: EGFR binding, higher = more signal.
Sequence of Epidermal growth factor receptor (Homo sapiens) (P00533 whole entry, looked up): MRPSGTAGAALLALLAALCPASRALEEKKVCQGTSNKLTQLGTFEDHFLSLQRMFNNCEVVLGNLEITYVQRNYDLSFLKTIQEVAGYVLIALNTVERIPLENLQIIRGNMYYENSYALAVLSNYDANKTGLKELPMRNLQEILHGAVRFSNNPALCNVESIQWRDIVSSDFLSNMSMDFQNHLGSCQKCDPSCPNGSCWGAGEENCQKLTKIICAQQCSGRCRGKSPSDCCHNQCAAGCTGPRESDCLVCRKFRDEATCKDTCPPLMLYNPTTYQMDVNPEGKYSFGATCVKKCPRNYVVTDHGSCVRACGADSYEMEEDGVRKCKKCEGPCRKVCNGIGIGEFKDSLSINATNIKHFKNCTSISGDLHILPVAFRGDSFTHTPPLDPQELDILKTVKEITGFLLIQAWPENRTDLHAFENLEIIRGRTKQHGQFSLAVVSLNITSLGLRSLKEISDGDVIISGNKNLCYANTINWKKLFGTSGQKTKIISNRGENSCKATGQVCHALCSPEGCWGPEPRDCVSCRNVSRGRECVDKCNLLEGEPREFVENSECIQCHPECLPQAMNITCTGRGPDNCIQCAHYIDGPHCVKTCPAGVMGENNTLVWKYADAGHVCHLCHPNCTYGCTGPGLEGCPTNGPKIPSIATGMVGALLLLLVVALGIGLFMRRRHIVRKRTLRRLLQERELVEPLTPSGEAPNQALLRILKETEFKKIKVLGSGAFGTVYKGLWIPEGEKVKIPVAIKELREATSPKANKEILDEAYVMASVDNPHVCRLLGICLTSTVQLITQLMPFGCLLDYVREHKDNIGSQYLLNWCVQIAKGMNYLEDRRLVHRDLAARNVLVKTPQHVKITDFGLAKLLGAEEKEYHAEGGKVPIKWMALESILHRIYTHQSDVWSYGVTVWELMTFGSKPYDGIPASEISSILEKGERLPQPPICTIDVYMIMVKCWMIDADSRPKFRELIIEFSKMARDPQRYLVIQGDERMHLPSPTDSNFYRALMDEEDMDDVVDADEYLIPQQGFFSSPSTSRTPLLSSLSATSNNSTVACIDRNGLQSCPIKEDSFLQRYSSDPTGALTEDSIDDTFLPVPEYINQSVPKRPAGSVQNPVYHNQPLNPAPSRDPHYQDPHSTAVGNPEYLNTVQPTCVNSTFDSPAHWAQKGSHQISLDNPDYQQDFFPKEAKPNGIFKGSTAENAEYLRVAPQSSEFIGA
Assay [8] has as its target Follistatin-related protein 3 (Homo sapiens) (UniProt O95633). The assay is described as follows: compounds binding follistatin-related protein 3 – biochemical, small-molecule microarray, 635 nm fluorescence, primary screen (AID 1105).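 Also: score merges emission near 667 nm and signal to noise per printed spot across three slides.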 The conditions noted are these: FSTL3 binding, higher = more signal.
Assay [9] concerns the target Dickkopf-related protein 1 (Homo sapiens) (UniProt O94907). Description: small molecules binding DKK1 protein – biochemical, small-molecule microarray, 635 nm fluorescence scan, primary screen (AID 1106).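 Also: score merges emission near 667 nm with signal to noise over three replicate slides.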 The conditions noted are these: higher = more signal.
Assay [10] has as its system Inhibin beta A chain (activin A). The assay is described as follows: small molecules binding activin A – biochemical, small-molecule microarray, 635 nm fluorescence scan, primary screen (AID 1107).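 Also: mouse activin A protein probed at 4.33 µg/mL on printed slides; score merges bound-protein fluorescence near 667 nm with spot signal-to-noise.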 Conditions: INHBA, higher = more signal.
Assay [11] concerns Human papillomavirus type 1a protein E7 (residues 44-93). The assay is described as follows: small molecules binding HPV E7 44-93 – biochemical, small-molecule microarray, residues 44-93, 635 nm fluorescence, primary screen (AID 1108).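 Also: E7 fragment applied at 1 µg/mL in TBST for 1 h at 4 C; score combines spot fluorescence with its signal to noise ratio.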 The conditions noted are these: fluorescence 635 nm, higher = more signal.
Assay [12] can be described thus: hepatitis C replication reporter changes, two-sided – Huh7 cells, luciferase reporter, HCV replication inhibitor project, primary screen (AID 1109).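 Also: huh7 hepatoma cells harbouring a luciferase neomycin HCV replicon reporter; luciferase luminescence as measure of HCV replicon replication; test concentration not given here.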 Conditions: Huh7 HCV replicon luciferase reporter, 48 h; higher = more signal.
Assay [13] deals with Left-right determination factor 2 (Homo sapiens) (UniProt O00292). Description: small molecules binding LEFTY2 protein – biochemical, small-molecule microarray, 635 nm fluorescence scan, primary screen (AID 1110). The conditions noted are these: higher = more signal.
Sequence of Left-right determination factor 2 (Homo sapiens) (O00292 whole entry, looked up): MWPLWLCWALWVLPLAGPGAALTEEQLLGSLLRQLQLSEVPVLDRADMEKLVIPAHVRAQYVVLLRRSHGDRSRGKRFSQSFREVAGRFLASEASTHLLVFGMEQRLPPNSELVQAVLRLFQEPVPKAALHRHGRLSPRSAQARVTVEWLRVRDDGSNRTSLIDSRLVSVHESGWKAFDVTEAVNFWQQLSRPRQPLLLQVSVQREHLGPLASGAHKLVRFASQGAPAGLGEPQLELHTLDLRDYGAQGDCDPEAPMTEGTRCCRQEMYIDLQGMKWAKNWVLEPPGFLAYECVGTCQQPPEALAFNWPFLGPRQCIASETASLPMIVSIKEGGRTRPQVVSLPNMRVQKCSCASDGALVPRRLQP
Assay [14] deals with Calmodulin-1 (Homo sapiens) (UniProt P0DP23). Description: small molecules binding calmodulin-1 with EGTA – biochemical, small-molecule microarray, Cy5-labelled CALM1, profiling panel (AID 1111).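 Also: labelled calmodulin applied in Tris saline Tween buffer holding calcium plus EGTA and DTT.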 Conditions: Cy5-CALM1 binding fluorescence, higher = more signal.
The target is the same in assay [15]. The assay is described as follows: small molecules binding Ca-loaded calmodulin-1 – biochemical, small-molecule microarray, Cy5-labelled CALM1, plus calcium, artefact control for SMM control-protein annotation, profiling panel (AID 1112).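 Also: score merges spot fluorescence with signal to noise from triplicate slides.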 The conditions noted are these: Cy5-CALM1 binding fluorescence, higher = more signal.
A short description of assay [16]: probe aWnt5a binding to arrayed compounds – biochemical, biotinylated probe, 635/667 nm fluorescence, primary screen (AID 1113).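 Also: score merges 667 nm fluorescence intensity with signal-to-noise per printed feature.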 Conditions: small-molecule microarray, higher = more signal.
A short description of assay [17]: probe aShh binding to arrayed compounds – biochemical, biotinylated probe, 635/667 nm fluorescence, primary screen (AID 1114).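 Also: probe is biotin-labelled aShh protein from a stem cell growth factor screen; measures binding of labelled protein to compounds printed on the slide; score merges feature fluorescence at 667 nm with signal-to-noise.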 Conditions: small-molecule microarray, higher = more signal.
The nature of assay [18]: probe aNog binding to arrayed compounds – biochemical, biotinylated probe, 635/667 nm fluorescence, primary screen (AID 1115).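 Also: probe is biotinylated aNog protein used at 0.15 µg/mL for 1 h at 4 C; z-score combines 667 nm fluorescence of each spot with its signal to noise.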 The conditions noted are these: small-molecule microarray, higher = more signal.
In assay [19] the target is Torsin-1A-interacting protein 1 (Homo sapiens) (UniProt Q5JTV8). Description: compound microarray binding of lysate hLAP1 – cell lysate, small-molecule microarray, COS7 lysate, 635/667 nm fluorescence, primary screen (AID 1116). The conditions noted are these: 635 nm fluorescence, higher = more signal.
Sequence of Torsin-1A-interacting protein 1 (Homo sapiens) (Q5JTV8 whole entry, looked up): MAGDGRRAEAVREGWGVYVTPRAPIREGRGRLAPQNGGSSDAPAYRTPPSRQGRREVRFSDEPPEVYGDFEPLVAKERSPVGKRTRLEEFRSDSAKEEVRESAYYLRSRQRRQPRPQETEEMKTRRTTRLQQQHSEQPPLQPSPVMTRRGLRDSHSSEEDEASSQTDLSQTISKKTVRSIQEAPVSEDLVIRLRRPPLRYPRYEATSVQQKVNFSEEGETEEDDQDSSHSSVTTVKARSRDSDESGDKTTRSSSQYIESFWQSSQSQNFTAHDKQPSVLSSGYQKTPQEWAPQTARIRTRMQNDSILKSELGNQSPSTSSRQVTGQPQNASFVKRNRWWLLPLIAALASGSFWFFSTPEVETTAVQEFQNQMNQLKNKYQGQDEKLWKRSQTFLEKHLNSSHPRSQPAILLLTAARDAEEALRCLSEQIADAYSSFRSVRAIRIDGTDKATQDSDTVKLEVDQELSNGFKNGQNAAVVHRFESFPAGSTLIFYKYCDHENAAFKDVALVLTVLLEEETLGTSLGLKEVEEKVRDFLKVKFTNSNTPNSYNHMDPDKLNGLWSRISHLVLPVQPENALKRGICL
In assay [20] the target is Alpha-bungarotoxin (Bungarus multicinctus) (UniProt P60615). The assay is described as follows: compounds binding labelled alpha-BTX control protein – biochemical, small-molecule microarray, Alexa647 label, 635/667 nm fluorescence, artefact control for SMM control protein annotation, profiling panel (AID 1117). Conditions: alpha-BTX-A647 binding fluorescence, higher = more signal.
Sequence of Alpha-bungarotoxin (Bungarus multicinctus) (P60615 whole entry, looked up): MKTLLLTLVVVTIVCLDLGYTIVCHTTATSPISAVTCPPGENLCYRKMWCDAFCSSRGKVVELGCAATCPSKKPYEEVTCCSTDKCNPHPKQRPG

Sequence of Dickkopf-related protein 1 (Homo sapiens) (O94907 whole entry, looked up): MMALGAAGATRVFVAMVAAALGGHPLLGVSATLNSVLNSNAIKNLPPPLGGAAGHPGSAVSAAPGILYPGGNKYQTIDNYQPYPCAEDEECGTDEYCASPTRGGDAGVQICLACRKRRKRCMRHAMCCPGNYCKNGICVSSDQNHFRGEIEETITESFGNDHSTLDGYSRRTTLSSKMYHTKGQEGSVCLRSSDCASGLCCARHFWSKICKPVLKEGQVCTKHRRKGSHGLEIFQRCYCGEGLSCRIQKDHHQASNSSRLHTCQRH
Sequence of Follistatin-related protein 3 (Homo sapiens) (O95633 whole entry, looked up): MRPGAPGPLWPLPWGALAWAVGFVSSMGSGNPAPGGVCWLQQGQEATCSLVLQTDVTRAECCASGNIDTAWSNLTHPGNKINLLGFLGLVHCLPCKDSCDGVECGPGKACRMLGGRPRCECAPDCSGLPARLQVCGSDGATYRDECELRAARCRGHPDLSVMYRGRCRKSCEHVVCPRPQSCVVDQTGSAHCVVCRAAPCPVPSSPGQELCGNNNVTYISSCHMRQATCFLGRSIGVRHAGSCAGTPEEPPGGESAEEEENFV

With `O=C(c1ccccc1)N1C(=O)[C@]2(COC(c3ccc(OCCCO)cc3)=N2)Cc2ccccc21`, the composite z-score in assay [1] is 1.7; in assay [2], 0.688; in assay [3], 0.784; in assay [5], 1.07; in [6], 1.32; in assay [7], 0.218. Besides, the composite z-score in assay [8] was 1.23; in assay [9] it was 0.427; in assay [10], 0.424; in assay [11] it was 1.04; in assay [13], 0.448; in assay [14], 1.8. For the same compound, the composite z-score was 0.106 in assay [15]; -0.0303 in [16]; -0.321 in assay [17]; 1.13 in assay [18]; 1.84 in assay [19]; 2.29 in assay [20]. Further, the z-score is 0.00817 (inactive) in [4] and -1.14 in [12].
Take `COC(=O)[C@@]1(Cc2ccc(F)cc2)[C@H]2c3cc(C(=O)N4CCCC4)n(CCCNc4ncc(C(F)(F)F)cc4Cl)c3C[C@H]2CN1C(=O)c1ccccc1`: the composite z-score in assay [1] is 0.913; in assay [2], 1.43; in [3], 1.05; in [5] it was 0.137; in assay [6], -0.548; in [7] it was 0.23. Also, the composite z-score was -0.142 in [8]; -0.808 in assay [9]; 1.17 in assay [10]; 1.39 in assay [11]; -0.386 in assay [13]; 1.59 in assay [14]. For the same compound, the composite z-score in [15] was 0.868; in assay [16], -0.0107; in assay [17], 0.831; in assay [18], 1.37; in assay [19], 0.679; in assay [20], 0.493. The z-score was -2.38 (inactive) in [4] and -1.48 in assay [12].
For `C=C(CCCC)/C(=C/C[C@H](OC(C)=O)c1ccccc1OCCO)c1cc(C(=O)OC)ccc1OC`, the composite z-score was 1.3 in [1]; -0.231 in assay [2]; -0.285 in assay [3]; 0.143 in assay [5]; -0.0368 in [6]; -0.184 in assay [7]. Besides, the composite z-score is -0.154 in assay [8]; -0.358 in [9]; 1.12 in assay [10]; 0.0187 in assay [11]; -0.264 in [13]; -0.621 in [14]. Also, the composite z-score in [15] is -0.803; in assay [16], -0.12; in assay [17] it was 0.0048; in assay [18], -0.0184; in assay [19], 0.233; in assay [20], 0.439. The z-score was -0.616 (inactive) in assay [4] and -2.06 in assay [12].
In the case of `NCCCCCNC(=O)[C@@H]1C[C@@H]2C(=O)N[C@@H](Cc3ccccc3)C(=O)N2[C@@H]1c1ccc(O)cc1`, the composite z-score is 1.14 in assay [1]; -0.0335 in assay [2]; 0.475 in assay [3]; 1.11 in assay [5]; 1.17 in assay [6]; 0.632 in [7]. Besides, the composite z-score came to 1.37 in assay [8]; 0.484 in assay [9]; 0.609 in assay [10]; 1.37 in [11]; 0.406 in assay [13]; 1.18 in assay [14]. Moreover, the composite z-score was 1.16 in [15]; -0.0425 in assay [16]; -0.138 in assay [17]; -0.144 in [18]; 0.672 in [19]; 0.924 in assay [20]. Moreover, the z-score is 1.31 (inactive) in assay [4] and -0.471 in [12].
`NC(=O)NCC#Cc1ccc2c(c1)[C@]1(C(=O)N2)[C@H](c2ccc(O)cc2)N2[C@H](c3ccccc3)[C@H](c3ccccc3)OC(=O)[C@H]2[C@@H]1C(=O)O`: the composite z-score in assay [1] is -0.0693; in [2], -0.173; in assay [3], 0.617; in assay [5], -0.114; in [6], -0.928; in [7], -0.683. Moreover, the composite z-score is -0.966 in [8]; -1.22 in assay [9]; -0.203 in assay [10]; -0.0303 in assay [11]; -1.09 in assay [13]; 0.342 in [14]. Further, the composite z-score was 0.521 in [15]; -0.185 in assay [16]; -0.42 in assay [17]; -0.0683 in assay [18]; -0.354 in assay [19]; -0.27 in [20]. Also, the results for the z-score in assay [4] and in [12] were 0.307 (inactive) and -0.708, respectively.
With `C=CCC(OC(C)=O)[C@@H]1[C@@H](N(Cc2cc3ccccc3o2)C(=O)c2cccc3ccccc23)c2cc(OCCCO)ccc2N1C(=O)c1ccc(-c2ccccc2)cc1` (stereo not given in full), the composite z-score was -0.424 in assay [1]; 0.365 in assay [2]; 0.531 in assay [3]; 0.0822 in assay [5]; -0.34 in assay [6]; -0.0077 in assay [7]. Further, the composite z-score in assay [8] was 0.176; in assay [9] it was -0.0541; in [10] it was 0.971; in [11], -0.0367; in assay [13], -0.126; in [14], 0.132. Moreover, the composite z-score in [15] was 0.908; in assay [16] it was 0.0368; in [17], -0.0553; in assay [18] it was -0.219; in assay [19] it was 0.235; in assay [20], 0.359. The z-score in assay [4] was -1.82 (inactive); in assay [12], 0.0372.
With `C=C(C(=O)CC[C@@H](OC(=O)c1cccnc1)c1ccccc1OCCO)C(C)C`, the composite z-score in assay [1] was 0.0757; in [2], -0.181; in [3], 0.0623; in assay [5] it was 0.969; in [6] it was 0.342; in assay [7] it was 0.029. In addition, the composite z-score in assay [8] was 0.401; in assay [9] it was 0.063; in assay [10] it was 1.34; in assay [11], -0.139; in assay [13] it was 0.373; in assay [14] it was -0.948. The composite z-score in assay [15] is -0.895; in [16] it was -0.0643; in assay [17], -0.0977; in assay [18] it was -0.247; in assay [19], 1.85; in assay [20], 0.593. In addition, the z-score was 1.34 (inactive) in assay [4] and -2.35 in assay [12].
With `COCCOC(=O)N1C(=O)[C@@]2(c3ccccc31)[C@H](c1ccc(O)cc1)N1[C@H](c3ccccc3)[C@H](c3ccccc3)OC(=O)[C@H]1[C@@H]2C(=O)Nc1nc2ccccc2s1`, the composite z-score is 1.39 in assay [1]; -0.0358 in assay [2]; -0.167 in assay [3]; 0.724 in [5]; 1.05 in [6]; 0.252 in [7]. The composite z-score in assay [8] is 0.542; in assay [9], 0.39; in [10], 0.0446; in [11] it was 1.19; in assay [13], 0.118; in [14], 1.29. Moreover, the composite z-score is 0.501 in assay [15]; -0.0276 in assay [16]; 0.249 in assay [17]; 0.0308 in assay [18]; 1.33 in assay [19]; 1.87 in assay [20]. The figures for the z-score in [4] and in [12] were -1.3 (inactive) and -0.993, respectively.
